The source of these data is ChEMBL document CHEMBL1961873, “Compounds: GSK PKIS; Assays: Nanosyn kinase panel” (2012).

SMILES strings stand for the structures.

Experiment [1] deals with Mast/stem cell growth factor receptor Kit (Homo sapiens) (UniProt P10721). Conditions: at 1 µM.
The test system of experiment [2] is Mast/stem cell growth factor receptor Kit (Homo sapiens), P10721 [D816V]. The settings on record: at 0.1 µM.
The test system is the same in experiment [3]. The settings on record: at 1 µM.
Experiment [4] relates to Mast/stem cell growth factor receptor Kit (Homo sapiens), P10721 [T670I]. The settings on record: at 0.1 µM.
Mast/stem cell growth factor receptor Kit (Homo sapiens), P10721 [T670I], sequence (P10721 whole entry T670I): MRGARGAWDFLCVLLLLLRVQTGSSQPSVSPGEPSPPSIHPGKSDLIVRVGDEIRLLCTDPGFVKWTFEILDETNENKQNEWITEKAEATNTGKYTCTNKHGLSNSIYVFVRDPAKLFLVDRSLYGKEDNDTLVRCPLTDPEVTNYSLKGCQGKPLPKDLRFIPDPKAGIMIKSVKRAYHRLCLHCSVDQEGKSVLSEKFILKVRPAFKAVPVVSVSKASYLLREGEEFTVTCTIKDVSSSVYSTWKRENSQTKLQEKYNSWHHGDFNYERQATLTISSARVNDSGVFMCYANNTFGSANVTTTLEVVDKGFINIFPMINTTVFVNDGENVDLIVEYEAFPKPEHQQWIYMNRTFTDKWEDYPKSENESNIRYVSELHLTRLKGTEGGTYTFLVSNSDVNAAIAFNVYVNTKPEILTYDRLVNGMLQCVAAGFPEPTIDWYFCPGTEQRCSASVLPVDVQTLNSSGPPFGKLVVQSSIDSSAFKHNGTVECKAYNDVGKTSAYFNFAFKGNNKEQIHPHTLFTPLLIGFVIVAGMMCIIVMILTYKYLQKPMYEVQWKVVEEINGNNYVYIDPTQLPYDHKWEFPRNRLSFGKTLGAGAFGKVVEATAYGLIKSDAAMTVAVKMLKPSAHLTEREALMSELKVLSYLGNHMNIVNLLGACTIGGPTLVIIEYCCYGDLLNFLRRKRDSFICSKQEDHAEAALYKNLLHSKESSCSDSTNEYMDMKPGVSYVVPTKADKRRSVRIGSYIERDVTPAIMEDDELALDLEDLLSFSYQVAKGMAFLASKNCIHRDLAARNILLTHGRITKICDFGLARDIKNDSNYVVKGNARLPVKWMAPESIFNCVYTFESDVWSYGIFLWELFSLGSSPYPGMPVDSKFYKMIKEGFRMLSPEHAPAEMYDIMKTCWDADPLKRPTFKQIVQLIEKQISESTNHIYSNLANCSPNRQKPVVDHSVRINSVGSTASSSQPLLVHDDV
For experiment [5] the test system is unchanged. The settings on record: at 1 µM.
Experiment [6] concerns Mast/stem cell growth factor receptor Kit (Homo sapiens), P10721 [V560G]. The settings on record: at 0.1 µM.
Mast/stem cell growth factor receptor Kit (Homo sapiens), P10721 [V560G], sequence (P10721 whole entry V560G): as the sequence (P10721 whole entry T670I) above, with V560G, I670T counted along it
Experiment [7] shares this test system. The settings on record: at 1 µM.
Experiment [8] addresses Tyrosine-protein kinase Lck (Homo sapiens) (UniProt P06239). Conditions: at 0.1 µM.
Experiment [9] shares this target. Conditions: at 1 µM.
For experiment [10], the target named is Leukocyte tyrosine kinase receptor (Homo sapiens) (UniProt P29376). Conditions: at 0.1 µM.
Leukocyte tyrosine kinase receptor (Homo sapiens), sequence (P29376 whole entry): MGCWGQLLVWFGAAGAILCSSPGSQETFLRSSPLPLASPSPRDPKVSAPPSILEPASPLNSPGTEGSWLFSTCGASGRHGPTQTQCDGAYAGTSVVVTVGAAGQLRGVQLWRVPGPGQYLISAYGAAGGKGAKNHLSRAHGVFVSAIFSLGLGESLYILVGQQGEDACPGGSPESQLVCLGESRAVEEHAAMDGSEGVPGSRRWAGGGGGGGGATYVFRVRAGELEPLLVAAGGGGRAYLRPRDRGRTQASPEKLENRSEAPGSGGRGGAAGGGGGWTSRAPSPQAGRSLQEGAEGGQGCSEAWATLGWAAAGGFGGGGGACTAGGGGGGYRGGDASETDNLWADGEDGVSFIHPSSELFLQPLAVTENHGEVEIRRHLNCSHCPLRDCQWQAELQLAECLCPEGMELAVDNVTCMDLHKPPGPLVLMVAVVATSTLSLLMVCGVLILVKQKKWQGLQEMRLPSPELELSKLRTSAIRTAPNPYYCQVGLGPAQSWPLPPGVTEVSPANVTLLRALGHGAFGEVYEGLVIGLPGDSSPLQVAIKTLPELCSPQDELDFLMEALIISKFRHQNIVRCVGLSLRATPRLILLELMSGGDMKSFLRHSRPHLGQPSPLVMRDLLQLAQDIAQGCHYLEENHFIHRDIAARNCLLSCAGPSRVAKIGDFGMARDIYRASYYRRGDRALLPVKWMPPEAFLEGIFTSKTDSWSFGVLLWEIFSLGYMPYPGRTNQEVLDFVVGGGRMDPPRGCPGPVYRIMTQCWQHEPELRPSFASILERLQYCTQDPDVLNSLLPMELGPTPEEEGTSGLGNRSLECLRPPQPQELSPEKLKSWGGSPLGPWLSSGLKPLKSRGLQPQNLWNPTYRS
Experiment [11] shares this target. The settings on record: at 1 µM.
Experiment [12] concerns the target Tyrosine-protein kinase Lyn (Homo sapiens) (UniProt P07948). Conditions: at 0.1 µM.
Experiment [13] has the same target. Conditions: at 1 µM.
For experiment [14] the target is unchanged. Conditions: at 0.1 µM. This is another data set of the same source.
Experiment [15] has the same target. The settings on record: at 1 µM. This is another data set of the same source.
Experiment [16] has as its target T1, Tyrosine-protein kinase Mer (Homo sapiens) (UniProt Q12866).
T1 sequence (whole entry): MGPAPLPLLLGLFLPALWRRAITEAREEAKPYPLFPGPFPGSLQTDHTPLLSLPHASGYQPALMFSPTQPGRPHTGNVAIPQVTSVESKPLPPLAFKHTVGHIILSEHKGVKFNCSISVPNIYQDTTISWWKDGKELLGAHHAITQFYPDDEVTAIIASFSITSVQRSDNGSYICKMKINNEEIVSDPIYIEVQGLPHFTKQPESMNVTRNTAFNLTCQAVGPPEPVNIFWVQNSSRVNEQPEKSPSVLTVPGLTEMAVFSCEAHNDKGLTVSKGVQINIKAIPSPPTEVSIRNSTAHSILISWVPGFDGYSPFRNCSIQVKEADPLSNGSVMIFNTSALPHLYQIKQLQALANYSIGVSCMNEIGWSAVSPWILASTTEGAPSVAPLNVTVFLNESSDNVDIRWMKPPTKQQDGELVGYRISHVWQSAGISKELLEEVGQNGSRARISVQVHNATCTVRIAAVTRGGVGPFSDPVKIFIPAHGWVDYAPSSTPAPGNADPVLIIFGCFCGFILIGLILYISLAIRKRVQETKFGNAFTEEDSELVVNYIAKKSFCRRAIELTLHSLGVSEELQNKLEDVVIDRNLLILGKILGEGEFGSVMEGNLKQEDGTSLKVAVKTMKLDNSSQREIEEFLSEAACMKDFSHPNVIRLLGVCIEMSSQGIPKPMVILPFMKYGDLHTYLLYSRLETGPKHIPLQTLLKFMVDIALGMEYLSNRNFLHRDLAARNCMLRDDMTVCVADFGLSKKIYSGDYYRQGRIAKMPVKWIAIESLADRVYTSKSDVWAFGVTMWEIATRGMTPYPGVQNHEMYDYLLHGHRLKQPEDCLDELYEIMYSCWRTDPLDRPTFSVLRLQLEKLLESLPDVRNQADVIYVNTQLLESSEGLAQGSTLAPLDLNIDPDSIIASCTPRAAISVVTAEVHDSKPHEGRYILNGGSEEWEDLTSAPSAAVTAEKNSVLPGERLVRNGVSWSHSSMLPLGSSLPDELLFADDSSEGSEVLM
Conditions: at 0.1 µM.

In experiment [17] the target is T1, Tyrosine-protein kinase Mer (Homo sapiens). Conditions: at 1 µM.
Experiment [18] addresses Hepatocyte growth factor receptor (Homo sapiens) (UniProt P08581). Conditions: at 0.1 µM.
The target is the same in experiment [19]. The settings on record: at 1 µM.
In experiment [20] the target is T2, Muscle, skeletal receptor tyrosine-protein kinase (Homo sapiens) (UniProt O15146).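 Note: values are mean inhibition of MuSK from the GSK PKIS kinase screening panel.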
T2 sequence (whole entry): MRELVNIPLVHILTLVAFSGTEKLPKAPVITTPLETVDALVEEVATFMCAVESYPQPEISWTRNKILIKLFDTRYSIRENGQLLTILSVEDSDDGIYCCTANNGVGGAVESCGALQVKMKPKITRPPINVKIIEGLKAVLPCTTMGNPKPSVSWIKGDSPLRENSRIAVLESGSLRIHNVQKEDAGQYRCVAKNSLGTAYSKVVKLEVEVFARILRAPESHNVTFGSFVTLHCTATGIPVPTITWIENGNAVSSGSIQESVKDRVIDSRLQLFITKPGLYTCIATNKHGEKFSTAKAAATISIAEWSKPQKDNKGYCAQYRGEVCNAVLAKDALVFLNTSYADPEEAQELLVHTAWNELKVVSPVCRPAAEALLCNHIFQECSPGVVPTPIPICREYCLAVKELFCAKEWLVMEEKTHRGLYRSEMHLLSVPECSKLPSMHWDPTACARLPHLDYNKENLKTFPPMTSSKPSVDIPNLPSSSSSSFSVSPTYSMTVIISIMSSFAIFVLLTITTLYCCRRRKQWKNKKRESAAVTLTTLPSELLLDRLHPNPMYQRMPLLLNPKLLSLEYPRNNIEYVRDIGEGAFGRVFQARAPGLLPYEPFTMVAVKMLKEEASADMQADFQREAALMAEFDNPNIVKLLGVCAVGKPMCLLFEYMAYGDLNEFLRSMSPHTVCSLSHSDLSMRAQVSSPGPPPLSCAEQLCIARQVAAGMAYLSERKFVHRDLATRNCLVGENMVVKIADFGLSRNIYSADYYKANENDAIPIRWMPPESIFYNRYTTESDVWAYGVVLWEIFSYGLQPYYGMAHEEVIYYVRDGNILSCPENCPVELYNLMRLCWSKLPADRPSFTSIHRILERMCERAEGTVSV
Conditions: at 0.1 µM.

Mast/stem cell growth factor receptor Kit (Homo sapiens), sequence (P10721 whole entry): as the sequence (P10721 whole entry T670I) above, with I670T counted along it
Tyrosine-protein kinase Lyn (Homo sapiens), sequence (P07948 2-512 limits assumed): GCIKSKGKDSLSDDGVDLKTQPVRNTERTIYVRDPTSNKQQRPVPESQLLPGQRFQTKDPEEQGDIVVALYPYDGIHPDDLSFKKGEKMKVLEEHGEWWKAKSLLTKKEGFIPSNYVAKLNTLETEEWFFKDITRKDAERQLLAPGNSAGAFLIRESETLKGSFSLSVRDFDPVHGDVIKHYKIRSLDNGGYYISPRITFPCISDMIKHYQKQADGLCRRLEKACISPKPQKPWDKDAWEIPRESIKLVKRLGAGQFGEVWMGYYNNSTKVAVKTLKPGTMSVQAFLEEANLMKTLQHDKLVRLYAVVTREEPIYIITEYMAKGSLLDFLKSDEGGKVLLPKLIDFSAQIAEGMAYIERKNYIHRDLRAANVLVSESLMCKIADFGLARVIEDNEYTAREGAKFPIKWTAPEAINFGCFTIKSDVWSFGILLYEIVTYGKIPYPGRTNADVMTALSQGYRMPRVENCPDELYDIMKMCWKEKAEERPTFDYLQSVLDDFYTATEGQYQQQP
Tyrosine-protein kinase Lck (Homo sapiens), sequence (P06239 2-509 limits assumed): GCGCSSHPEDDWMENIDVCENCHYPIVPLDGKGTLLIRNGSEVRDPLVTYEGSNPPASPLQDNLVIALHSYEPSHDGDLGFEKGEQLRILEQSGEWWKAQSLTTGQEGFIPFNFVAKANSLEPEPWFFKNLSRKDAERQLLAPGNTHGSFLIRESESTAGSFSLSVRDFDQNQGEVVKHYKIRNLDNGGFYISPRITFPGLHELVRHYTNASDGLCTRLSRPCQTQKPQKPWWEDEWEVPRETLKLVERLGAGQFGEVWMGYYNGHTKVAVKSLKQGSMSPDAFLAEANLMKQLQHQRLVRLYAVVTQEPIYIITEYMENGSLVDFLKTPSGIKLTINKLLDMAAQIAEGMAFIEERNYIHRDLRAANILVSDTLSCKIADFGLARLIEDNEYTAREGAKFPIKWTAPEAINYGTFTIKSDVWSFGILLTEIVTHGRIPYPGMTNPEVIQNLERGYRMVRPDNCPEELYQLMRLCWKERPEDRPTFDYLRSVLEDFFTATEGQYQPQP
Hepatocyte growth factor receptor (Homo sapiens), sequence (P08581 whole entry): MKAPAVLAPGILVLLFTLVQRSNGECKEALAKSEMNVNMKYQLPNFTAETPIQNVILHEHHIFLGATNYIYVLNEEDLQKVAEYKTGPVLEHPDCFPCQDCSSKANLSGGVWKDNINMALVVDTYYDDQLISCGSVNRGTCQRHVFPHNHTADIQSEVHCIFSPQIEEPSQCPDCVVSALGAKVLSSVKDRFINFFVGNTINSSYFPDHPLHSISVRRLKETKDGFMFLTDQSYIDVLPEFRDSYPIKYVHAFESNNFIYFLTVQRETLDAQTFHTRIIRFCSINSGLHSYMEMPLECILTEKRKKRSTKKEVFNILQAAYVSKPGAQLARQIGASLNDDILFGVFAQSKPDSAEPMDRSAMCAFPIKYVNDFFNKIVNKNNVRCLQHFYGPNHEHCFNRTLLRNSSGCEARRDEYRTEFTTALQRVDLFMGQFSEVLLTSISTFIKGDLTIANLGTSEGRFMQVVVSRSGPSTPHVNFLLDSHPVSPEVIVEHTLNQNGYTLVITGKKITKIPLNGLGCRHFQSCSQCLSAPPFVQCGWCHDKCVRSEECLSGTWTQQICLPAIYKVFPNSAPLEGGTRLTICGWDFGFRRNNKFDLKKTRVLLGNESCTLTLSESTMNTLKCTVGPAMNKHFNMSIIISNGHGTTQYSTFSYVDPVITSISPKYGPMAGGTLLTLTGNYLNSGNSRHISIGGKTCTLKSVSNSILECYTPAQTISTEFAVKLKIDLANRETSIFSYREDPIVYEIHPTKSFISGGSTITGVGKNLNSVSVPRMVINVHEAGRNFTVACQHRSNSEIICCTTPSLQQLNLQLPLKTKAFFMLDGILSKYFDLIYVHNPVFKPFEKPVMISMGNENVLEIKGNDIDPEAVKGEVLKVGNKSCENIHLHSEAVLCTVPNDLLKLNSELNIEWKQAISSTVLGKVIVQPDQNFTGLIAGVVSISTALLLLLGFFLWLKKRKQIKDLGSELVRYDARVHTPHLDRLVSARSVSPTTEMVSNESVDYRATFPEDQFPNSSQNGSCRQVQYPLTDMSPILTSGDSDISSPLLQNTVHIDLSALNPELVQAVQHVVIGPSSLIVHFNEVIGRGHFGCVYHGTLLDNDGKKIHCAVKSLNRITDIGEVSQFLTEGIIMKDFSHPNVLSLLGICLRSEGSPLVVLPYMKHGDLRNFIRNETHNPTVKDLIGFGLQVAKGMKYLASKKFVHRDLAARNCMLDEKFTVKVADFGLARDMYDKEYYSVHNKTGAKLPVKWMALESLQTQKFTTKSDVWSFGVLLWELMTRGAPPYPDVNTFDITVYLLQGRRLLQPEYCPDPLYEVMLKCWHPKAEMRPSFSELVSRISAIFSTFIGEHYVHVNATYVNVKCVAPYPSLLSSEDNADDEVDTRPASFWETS
Mast/stem cell growth factor receptor Kit (Homo sapiens), P10721 [D816V], sequence (P10721 whole entry D816V): as the sequence (P10721 whole entry T670I) above, with I670T, D816V counted along it

Turning to `CC(C)COC(=O)c1ccc2c(c1)/C(=C/Nc1ccc(S(N)(=O)=O)cc1)C(=O)N2`, the inhibition in [1] was 24.6%; in experiment [2], 2.4%; in experiment [3], 35.2%; in [4], -2.43%; in experiment [5] it was 6.53%; in [6], 2.21%. The inhibition stood at 5.62% in experiment [7]; 0.55% in [8]; 13.9% in experiment [9]; 0.07% in experiment [10]; 4.2% in experiment [11]; 2.35% in experiment [12]. The inhibition in experiment [13] was 24.3%; in [14] it was 0.51%; in experiment [15] it was 20.4%; in [16] it was 2.14%; in experiment [17], 4.37%; in experiment [18], -4.39%. Also, the inhibition amounted to 13.3% in [19] and 7.69% in experiment [20].
On to `O=S(=O)(CCNCc1ccc(-c2ccc3ncnc(Nc4ccc(OCc5cccc(F)c5)c(Cl)c4)c3c2)o1)c1ccccc1`, for which the inhibition worked out at 9.57% in experiment [1]; 3.44% in experiment [2]; 6.21% in experiment [3]; 3.42% in experiment [4]; 5.36% in experiment [5]; 0.27% in experiment [6]. Moreover, the inhibition in experiment [7] was -1.16%; in experiment [8], 3.99%; in experiment [9], 8.49%; in [10], 5.14%; in experiment [11], 5.42%; in experiment [12], 6.84%. Further, the inhibition was 7.64% in [13]; 3.9% in [14]; 4.05% in experiment [15]; 3.42% in experiment [16]; 7.37% in [17]; -0.44% in [18]. Besides, the inhibition in experiment [19] worked out at 6.95%; in experiment [20], 6.83%.
With `CS(=O)(=O)CCNCc1coc(-c2ccc3ncnc(Nc4ccc(OCc5ccccc5)cc4)c3c2)c1`, the inhibition in experiment [1] was 8.33%; in [2] it was 0.03%; in experiment [3], 1.72%; in [4] it was 2.17%; in [5], 3.24%; in experiment [6], 0.76%. For the same molecule, the inhibition in experiment [7] turned out to be 2.94%; in experiment [8], 3.8%; in [9], 14.4%; in experiment [10], 4.91%; in experiment [11], 11.4%; in experiment [12], 3.61%. Moreover, the inhibition is 8.56% in experiment [13]; 3.96% in [14]; 6.66% in experiment [15]; 5.03% in [16]; 29.9% in experiment [17]; 9.58% in [18]. The figures for the inhibition in [19] and in experiment [20] were 9.58% and 2.22%, respectively.
Consider `NC(=O)c1sc(-n2cnc3ccc(C(F)(F)F)cc32)cc1OCc1ccccc1Br`, for which the inhibition in [1] is 5.18%; in experiment [2], 5.27%; in [3], 5.73%; in experiment [4], 2.58%; in [5], 3.8%; in [6], -0.43%. Also, the inhibition in [7] is -0.61%; in experiment [8], -0.17%; in [9] it was 1.85%; in [10] it was 3.16%; in experiment [11] it was 3.98%; in experiment [12], 5.8%. Besides, the inhibition stood at 6.03% in experiment [13]; 2.92% in [14]; 3.3% in experiment [15]; 1.71% in experiment [16]; 1.36% in [17]; 3.13% in experiment [18]. The figures for the inhibition in [19] and in experiment [20] were -0.12% and 4.43%, respectively.
Consider `CNC(=O)c1cc(-c2ccc(F)cc2)cc(-c2ccc(S(=O)(=O)N3CCCC3)cc2)c1N`, for which the inhibition in experiment [1] was 3.53%; in experiment [2] it was 3.32%; in [3] it was 1.27%; in experiment [4], 3.02%; in experiment [5], 1.68%; in [6] it was -2.57%. For the same molecule, the inhibition worked out at 1.97% in experiment [7]; 2.58% in experiment [8]; 2.91% in experiment [9]; 2.81% in [10]; 3.29% in [11]; 2.72% in [12]. For the same molecule, the inhibition turned out to be 2.56% in [13]; 1.59% in [14]; 1.39% in experiment [15]; 0.74% in [16]; 2.3% in [17]; 3.93% in [18]. In addition, the inhibition came out at 5.04% in [19] and 2.8% in [20].
